An excerpt weighted towards active compounds, which were near 3.3% of everything screened.
MBD2 inh: MBD2-methylated oligo binding inhibition; Q9UBB5; TR-FRET, MBD2 binding to methylated oligonucleotide; inhibition, % at 4.4 µM; 370,000 tested, 0.31% active; AID 686964; in the data active means inhibition above about 13%
Target sequence (Q9UBB5 whole entry, looked up): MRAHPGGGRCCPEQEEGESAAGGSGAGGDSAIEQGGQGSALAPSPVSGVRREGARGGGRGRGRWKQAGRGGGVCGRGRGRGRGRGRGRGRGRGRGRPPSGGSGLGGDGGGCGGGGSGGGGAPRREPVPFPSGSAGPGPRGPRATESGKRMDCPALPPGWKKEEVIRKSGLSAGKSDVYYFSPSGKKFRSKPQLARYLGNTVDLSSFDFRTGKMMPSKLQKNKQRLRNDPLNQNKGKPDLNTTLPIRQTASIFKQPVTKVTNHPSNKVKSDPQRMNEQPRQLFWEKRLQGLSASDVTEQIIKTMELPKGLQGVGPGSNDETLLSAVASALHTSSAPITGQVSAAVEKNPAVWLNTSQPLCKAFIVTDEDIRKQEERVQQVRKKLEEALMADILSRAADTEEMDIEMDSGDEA
PRMT1 FP inh: inhibitors of human PRMT1; Q99873; recombinant PRMT1, activity-based probe fluorescence polarization; inhibition, % at 2.79 µM; 370,000 tested, 1.3% active; AID 652257;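 active means inhibition above about 21% made by adding two undisclosed values, limit read from the data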
UHRF1 MBD2 ctr: blocks human UHRF1 binding to methylated DNA. Q96T88. UHRF1 binding to methylated oligo, TR-FRET. inhibition, % at 4.4 µM. 370,000 tested, 0.75% active. AID 687016; in the data active means inhibition above about 21%;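 further: UHRF1 SRA domain binding a hemimethylated CpG hairpin DNA probe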
PfG6PD inh: PfG6PD (Plasmodium falciparum) enzyme inhibition. PfGluPho enzyme, NADPH resazurin-diaphorase fluorescence. AID 504690. inhibition, % at 20 µM. 350,000 tested, 0.78% active;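 active means inhibition reaching at least a set limit at 20 µM in the primary screen, cut at about 59% in these data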
PfM18AAP inh-1: blocks P. falciparum M18 aspartyl aminopeptidase; recombinant PfM18AAP, H-Glu-NHMec fluorogenic cleavage; 290,000 tested, 1.2% active; AID 1822; inhibition, % at 7.35 µM;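 active means inhibition above the campaign mean inhibition over all tested compounds plus 3 SD, cut at about 28% in these data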
PfM18AAP inh-2: PfM18AAP inhibition, confirmation. shares compounds with PfM18AAP inh-1. recombinant PfM18AAP, H-Glu-NHMec fluorogenic cleavage. inhibition, % at 7.35 µM. 2,400 tested, 28% active;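 active means mean inhibition over replicate wells above the hit cutoff set for the earlier primary screen, cut at about 29% in these data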
CTSL1 confirm: counter-screen for PFM18AAP inhibitors: confirmation of human cathepsin L inhibitors; shares compounds with PfM18AAP inh-1; purified cathepsin L1, Z-Leu-Arg-MCA fluorescence; inhibition, % at 5.96 µM; 2,400 tested, under 10 active; AID 2178;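 active means average inhibition across replicates above the hit cutoff set in the earlier primary screen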
Numbers stand for hits; 0 = inactive; - = no result given.

SMILES	MBD2 inh	PRMT1 FP inh	UHRF1 MBD2 ctr	PfG6PD inh	PfM18AAP inh-1	PfM18AAP inh-2	CTSL1 confirm
O=C(CCC(=O)Nc1nnc(C2CCCCC2)s1)Nc1ccc(F)cc1	0	0	0	0	29	-	-
CC(=O)Nc1ccc(S(=O)(=O)Nn2cnnc2)cc1	0	0	0	0	37	36	0
C[C@@H]1O[C@@H](Oc2c(-c3cc(O)c(O)c(O)c3)oc3cc(O)cc(O)c3c2=O)[C@H](O)[C@H](O)[C@H]1O	0	37	0	0	46	0	0
O=C(Nn1cnnc1)C(c1ccccc1)c1ccccc1	0	0	0	0	42.8	0	0
O=C1NC(=S)SC1=Cc1ccccc1Cl	0	0	0	0	-	-	-
O=C(CSc1ncn[nH]1)Nc1nc(-c2ccccc2)cs1	0	0	0	0	40	46	0
COc1cc(/C=N/Nc2ccc([N+](=O)[O-])cn2)cc(OC)c1O	0	0	0	0	38	0	0
O=C(NCCc1ccc(F)cc1)c1ccc(Sc2ccccc2Cl)c([N+](=O)[O-])c1	0	0	0	-	-	-	-
C=CCn1c(SCc2ccc3c(c2)OCO3)nc2scc(-c3ccco3)c2c1=O	0	0	0	0	0	-	-
O=C(NCC1OCCc2ccccc21)c1ccc(NC(=O)c2ccccc2Cl)cc1 (stereo not drawn)	0	0	21	0	0	-	-
Nc1nncn1C(=O)c1cc(Br)ccc1Cl	0	0	0	0	46	48	0
COC(=O)CSc1nn(-c2ccc(F)cc2)c(=S)s1	0	0	21	0	0	-	-
COc1ccc(Sc2cccc(Cl)c2)c(C(=O)O)c1	0	0	0	-	-	-	-
COc1cc(C)ccc1OCC(=O)OCC(=O)c1cc(C)n(CC2CCCO2)c1C (stereo not drawn)	0	0	0	0	-	-	-
CCN1CCN(c2ccc(N=Cc3ccccc3O)cc2)CC1	0	0	0	0	0	-	-
O=C1C2C3C=CC(CC3)C2C(=O)N1c1cccc(Br)c1 (stereo not drawn)	0	0	0	0	0	-	-
FC(F)(F)c1ccccc1NC(=S)NN=C1CCCCCC1	0	0	0	0	39	0	0
Oc1ccc(-c2csc(-c3ccccc3)n2)cc1O	0	0	0	0	55	60	0
Cc1ccc(-c2cc(NC(=O)Cc3c(C)[nH]c4ccccc34)ccc2Nc2cccnc2)cc1	0	0	0	-	-	-	-
O=C1C=CC(=O)C(CNc2ccc(C(=O)OCc3ccccc3)cc2)=C1	0	0	0	75	-	-	-
Cc1cc(C)c2c(N)c(C(=O)NNC(=O)c3ccccc3)sc2n1	0	0	0	0	43.6	0	0
COc1ccc(CNC(=O)CSc2ncn[nH]2)cc1OC	0	0	0	0	34	0	0
Cc1ccc(CN2CCN(/N=C/c3ccc(Cl)c([N+](=O)[O-])c3)CC2)cc1	0	0	0	0	0	-	-
COCCNC(=S)NNC(=O)c1cc(-c2cccnc2)nc2ccccc12	0	0	0	0	0	-	-
COC(=O)[C@]12C=CCN1[C@@H](c1ccc(C(F)(F)F)cc1)c1c(c3ccccc3n1S(=O)(=O)c1ccc(C)cc1)C2	0	0	0	-	-	-	-
SMILES	MBD2 inh	PRMT1 FP inh	UHRF1 MBD2 ctr	PfG6PD inh	PfM18AAP inh-1	PfM18AAP inh-2	CTSL1 confirm
Cc1cc(O)c(N)c(C)c1Cl	0	0	0	0	50.1	67.8	0
COc1ccc(-c2nnc(SCC(=O)N/N=C(\C)c3ccc(-c4ccccc4)cc3)n2-c2ccc(C)cc2)cc1	0	0	0	-	-	-	-
Cc1cc(C(=O)NCCc2ccc(S(N)(=O)=O)cc2)c(C)o1	0	0	0	0	0	-	-
Cc1c(C)n(C(=O)CSc2ncn[nH]2)c2ccccc12	0	0	0	0	82.7	52.2	0
Nc1cc2c(cc1O)CCCC2	0	0	0	0	32.6	57.8	0
O=C(Cc1ncn[nH]1)NCCc1ccccc1	0	0	0	0	32	40	0
CCOc1cc(C(=O)NC(=S)Nn2cnnc2)cc(OCC)c1OCC	0	0	0	0	75.3	75.3	0
COC(=O)c1cc2c(c3c4ccccc4n(S(=O)(=O)c4cccc(C)c4)c13)C(=O)N(Cc1ccc(N(C)C)cc1)C2	0	22.2	0	-	-	-	-
O=C(CSc1nc2[nH]ncc2c(=O)[nH]1)c1ccccc1	0	0	0	0	48	40	0
Oc1ccc(/C=N/N(c2ccccc2)c2ccccc2)c(O)c1O	0	0	0	-	47.6	0	0
Cc1ccc(C(c2sc3nc(C)nn3c2O)N2CCOCC2)cc1 (stereo not drawn)	0	0	0	0	0	-	-
O=C(NCC1CC1)c1ccc(-n2ccnc2)c2ccoc12	0	0	25	-	-	-	-
CCCCOc1ccccc1NC(=O)C=C(C)C	0	0	0	0	0	-	-
NNC(=O)Cn1nc(Cc2ccccc2)n(N)c1=O	0	0	0	0	-	-	-
C=CCn1c(SCC(=O)c2ccc(O)c(O)c2)nnc1-c1ccccc1OC	0	0	0	0	49.0	34.0	0
Cc1ccc(NC(=O)Nn2cnnc2)cc1	0	0	0	0	45	37	0
COc1ccc(-c2nnc3ccc(SCC(=O)Nc4nccs4)nn23)cc1OC	0	0	0	0	0	-	-
CCCn1c(N/N=C(C)\C=C\c2ccccc2)nc2c1c(=O)[nH]c(=O)n2C	-	-	-	-	44.5	0	0
CSc1nnc(CNS(=O)(=O)c2ccc(F)cc2)n1C	0	0	0	0	0	-	-
COc1ccc(-c2c(C(=O)c3ccccc3)[nH]c(N)c2C(=O)c2c[nH]c3ccccc23)cc1OC	0	0	0	-	-	-	-
CCCc1nnc(NC(=O)CSc2ncn[nH]2)s1	0	0	0	0	40	44	0
CCn1c(CSc2nc3ccccc3s2)nnc1SCC(=O)c1ccc(O)c(O)c1	0	0	0	0	48.6	29.6	0
CCOC(=O)C1CCCN(S(=O)(=O)c2cc(Br)cc3c2N(C(=O)CC)CC3)C1 (stereo not drawn)	0	0	0	0	0	-	-
CC(=O)c1ccc(NC(=O)/C(=C\c2ccco2)NC(=O)c2ccco2)cc1	0	0	0	0	0	-	-
COc1ccccc1CCC[C@H](CCS(=O)(=O)C(C)C)CC1CCCCC1	0	0	0	-	-	-	-
SMILES	MBD2 inh	PRMT1 FP inh	UHRF1 MBD2 ctr	PfG6PD inh	PfM18AAP inh-1	PfM18AAP inh-2	CTSL1 confirm
CCCCCC/C=N/Nc1nnc(Cc2ccc(OC)c(OC)c2)c(=O)[nH]1	0	0	0	0	0	-	-
COc1ccc(-c2csc(NC(=O)CSc3ncn[nH]3)n2)cc1OC	0	0	0	0	66	49	0
Cc1c(Cl)cccc1NC(=O)c1ncn[nH]1	0	0	0	0	37	36	0
O=C(c1ccc(Cl)cc1)c1c[nH]c(C(=O)NNc2cccc(Cl)n2)c1	0	0	0	0	51	36	0
CCCn1c(-c2ccc(F)cc2)n[nH]c1=S	0	0	0	0	35	0	0
CN(C)/C=N/c1cc(=O)[nH]c(=O)n1CC1CC1	0	0	0	0	0	-	-
c1ccc(OCCNc2ccn3nc(-c4ccco4)cc3n2)cc1	0	21	0	-	-	-	-

Screening results (PubChem)
